For this test, the target named is AT4G31550 (Arabidopsis thaliana, UniProt Q9SV15 228-325). The test can be described thus: DPI-ELISA; DPI-ELISA, streptavidin 384-well plate, 1-2 pmol biotinylated dsDNA per well, crude native E. coli extract, anti-His detection; buffer as in Brand et al. [46],; high values mean tight binding. The settings on record: tags: C-terminal His (pET-DEST42); label: 5' biotin on forward strand; dsDNA, one strand shown. For orientation: ELISA stands for enzyme-linked immunosorbent assay.
Chain of AT4G31550 (Q9SV15 228-325): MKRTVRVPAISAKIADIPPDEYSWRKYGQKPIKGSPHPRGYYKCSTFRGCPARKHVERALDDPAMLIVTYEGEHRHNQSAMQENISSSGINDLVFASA
In the case of AAAAAATAGGCGTTATGGCTAACACCAAAA, the binding signal was 0.685 ± 0.106 absorbance.
As for AAAAAAATGTTCAAGCTCGATCTACAAAAA, the figure is 0.63 ± 0.127 absorbance; as for AAAAAACGCTCCGTTTTTGCAATGCGAAAA, 0.61 ± 0.0707 absorbance; as for AAAAAATGGTCGATCCGCATGCAGTTAAAA, 0.52 ± 0.099 absorbance.
AAAAAAGGGGTCCTTTTCCAATGTCTAAAA yielded a binding signal of 0.605 ± 0.0495 absorbance.
As to AAAAAACGGTAAGTCGACAAAA, the binding signal is 0.545 ± 0.0354 absorbance.
As for AAAAAACAGTTCGATGTCACCCCCGCAAAA, the figure is 0.565 ± 0.106 absorbance; as for AAAAAACACGCCATTGACACTGGTAAAAAA, 1.67 ± 0.219 absorbance.
The value for AAAAAACGTTAACACTGATTTAGGGTAAAA was 0.595 ± 0.0778 absorbance; that for AAAAAACTGCTTGCCCCTGTCTCCATAAAA was 0.67 ± 0.17 absorbance; that for AAAAAACACAGCATTAGGCTATCGGTAAAA was 0.655 ± 0.134 absorbance.
As for AAAAAATATCGGGCACGGTCTTGTCTAAAA, the figure is 0.585 ± 0.0495 absorbance; as for AAAAAAAATTAGTCTCTTCGTCTCCCAAAA, 0.575 ± 0.106 absorbance; as for AAAAAACTTCCCTCCTTGTCCTCCCCAAAA, 0.66 ± 0.113 absorbance.
Sequence AAAAAATGCCCATGTGCACCCGTACGAAAA returned a binding signal of 0.56 ± 0.0849 absorbance.
As for AAAAAATTAGCTTATCCTTGCTTGTGAAAA, the figure is 0.655 ± 0.134 absorbance.
The value for AAAAAACGTGCGCGTGCATGTCATCGAAAA was 0.665 ± 0.0919 absorbance; that for AAAAAACTTCTAGTTTATGCTTCCGTAAAA was 0.69 ± 0.141 absorbance.
The value for AAAAAATTAATCCATGCTTATGTCTGAAAA was 0.71 ± 0.184 absorbance; that for AAAAAATTCTAACTTAGCCTATGTCCAAAA was 0.695 ± 0.163 absorbance; that for AAAAAACAACTTGGAGGATTTACAGCAAAA was 0.73 ± 0.141 absorbance.
For AAAAAACCTTACTGTTGATTCTGGTTAAAA, the binding signal came out at 0.635 ± 0.134 absorbance.
AAAAAATTCCGGCTTGACGCTGCATAAAAA showed a binding signal of 0.655 ± 0.106 absorbance.
The value for AAAAAACTACGTATATTCAGGCCCTAAAAA was 0.68 ± 0.113 absorbance.

Values taken from article PMC3795721, “Screening for Protein-DNA Interactions by Automatable DNA-Protein Interaction ELISA”.
